Bioassay records as filed in PubChem BioAssay.
Pf Dd2 inh: blocks in vitro growth of P. falciparum Dd2 | P. falciparum Dd2 growth, SYBR Green, 72 h | 4.3% of 120,000 active | Potency, µM (doses to about 28.9 µM), without a hit: top-dose activity, negative = inhibition, usual class: inhibitors | AID 1347417; active = well fitted inhibition curve with a large enough effect;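 note: plate controls were DMSO vehicle for no effect and reference drug for full effect; nearly all actives have a fitted effect of over 65% in size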
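Infected erythrocytes (Dd2, 0.3% parasitemia, 2.5% hematocrit final) are added to compound in RPMI-1640/Albumax II medium, grown 72 h at 37C in low oxygen, then lysed with saponin/Triton-X containing SYBR Green and read by fluorescence.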
* marks the source's active call; other numbers are inactive results; i = inactive; [ ] = another dose, or the depositor's remark. Many of the other results were omitted from the sample, so hits are more common in it than they were. Potency is the fitted concentration of half-maximal effect.

SMILES	Pf Dd2 inh
c1cnc2nc(C3CCNCC3)[nH]c2c1	-4.2%[44.1 µM]
COc1ccccc1Cc1nccc(C2(c3ccccc3Cl)CCNCC2)n1	8.91µM*
O=C1OCC2=C1C(c1ccc(Cl)cc1)NC(=O)N2CC(=O)N1CCC(Cc2ccccc2)CC1 (centres undefined)	i
COc1ccc(NC(=O)c2c(C)oc3ccc(O)c(CN4CCCCCC4)c23)cc1	2.82µM*
COc1ccc(CC(=O)Nc2ccc3ncnc(N4CCCCC4)c3c2)c(Cl)c1	-22.0%
O=C(NCCCN1CCN(c2ccccc2F)CC1)c1cc2c(Cl)nc3ccccc3c2s1	2.82µM*
CCCN(CCC)CC(O)Cn1cc(/C=C/C(=O)c2ccc(OC)cc2)c2ccccc21 (centres undefined)	3.16µM*
COc1cccc(C(=O)N2C(C(=O)NCC(C)C)COC23CCN(C(=O)c2ccccc2F)CC3)c1 (centres undefined)	-22.7%
COc1cc(C2c3c(-c4ccccc4O)n[nH]c3C(=O)N2Cc2ccncc2)ccc1O (centres undefined)	-4.7%
O=C(c1cc(F)ccc1F)N1CCN(c2nnc3ccc(Cl)cn23)CC1	i
OC[C@@H]1O[C@H](CNC2CCOCC2)[C@H](N2CCN(c3ccc(F)cc3)CC2)[C@@H]1O	-10.3%
COCCn1nc2n(c1=O)CCN(C(=O)c1ccc(Br)o1)CC2	51.3%
OCc1ccc(CN2C[C@H](O)C[C@H]2c2nc(-c3ccc(OC(F)(F)F)cc3)no2)o1	i
Cc1c(CO)cccc1NC(=O)c1ccc(CN2CCCC(C)C2)cc1 (centres undefined)	-8.4%
COc1ccc(Cl)cc1NC(=O)CCC1CCCN(c2ccc(C(F)(F)F)cn2)C1 (centres undefined)	-23.1%
O=C(c1ccncc1)N1CCC(Oc2ccc(-c3noc(-c4ccccc4)n3)cc2)C1 (centres undefined)	-4.0%[5.79 µM]
COc1ccccc1C(=O)N1CCC2(CC1)CN[S+](=O)([O-])c1ccccc1N2	-4.2%
Cc1ccc(Nc2nc(C)c(NC(=O)c3ccc(C)cc3)c(Nc3ccc(C)cc3)n2)cc1	8.91µM*
COCC(=O)N1CCc2nc(C(C)C)nc(-c3ccc(OC)cc3)c2CC1	-11.3%
Cc1ccc(CNC(=O)c2nnn3cc(-c4ccc(F)cc4)[nH]c(=O)c23)cc1	-3.9%
CCS(=O)(=O)Nc1ccc(C2(C(=O)NC3CCCC3)CCC2)cc1	0.0%
COC(=O)C1=C(C)N(Cc2cccc(F)c2)C(=O)CC1c1ccccc1Cl (centres undefined)	i
CCOc1cccc(CNC(=O)C2CCN(C(=O)c3ncn4c3COC(c3ccccc3)C4)CC2)c1 (centres undefined)	19.0%
Cc1noc(C)c1S(=O)(=O)NCC(=O)N1CCCCCNC(=O)CC1c1ccccc1 (centres undefined)	9.9%
CCCNC(=O)CC1COc2ccc(C(=O)NCCOC)cc2N1C (centres undefined)	-13.7%
SMILES	Pf Dd2 inh
CCOc1ccccc1C(=O)N1CCCn2ccnc2C1CC (centres undefined)	i
O=C(Cc1ccccc1)Nc1ccc([C@H]2OCC(=O)N[C@@H]2CO)cc1	27.8%[44.1 µM]
Cc1cc(C)nc(NC(=NCCc2c[nH]c3ccc(Cl)cc23)NC(=O)c2ccccc2C)n1	-4.2%
CN1CCN(C(=O)CSCc2ccccc2Cl)[C@H]2CS(=O)(=O)C[C@H]21	-10.3%
COc1ccc(N2Cc3c(ncnc3N3CCN(C(C)=O)CC3)N(C)CC2=O)cc1	14.2%
CCc1noc(-c2cn(C3CCN(C(=O)C(C)Oc4ccc(Cl)cc4)CC3)nn2)n1 (centres undefined)	-37.5%
O=C(Nc1ccccc1)N1CCC2(CC1)C(=O)NCN2Cc1ccc(Cl)cc1	3.16µM*
COCCOCC(=O)N1CCC2(CC1)CC(N1CCCCC1)CCO2 (centres undefined)	52.8%
Cc1ccc(-c2nnc([C@H]3CCN(C(C)C)C3)o2)cc1	i
CNC(=O)CSc1cn(CC(=O)N2CCCCCC2)c2ccccc12	-24.5%
Cc1noc2c(-c3cccnc3NCCN(C)C)cc(-c3ccccc3)nc12	i
Clc1ccccc1C1(c2ccnc(-c3ccccc3)n2)CCNCC1	10µM*
CN1CC(=O)N(c2ccccc2)Cc2c1ncnc2N1CCC(O)CC1	0.3%
Cc1ccc(/C=C/c2onc(C)c2S(=O)(=O)N2CCC(C(=O)N3CCN(c4ccccc4F)CC3)CC2)cc1	6.31µM*
Cc1cccc(C)c1-c1cc(C(=O)NC2CC2)c2cnn(C)c2n1	0.9%
Cc1noc(C)c1-c1cn(CCNS(=O)(=O)c2ccc(Cl)cc2)nn1	-20.7%
Cc1cccc(CCNC(=O)[C@@H]2C[C@@H](O)CN2C2CCNCC2)c1	-13.0%
O=C1CC2CCCC(C1)N2C(=O)N1CCCC1	13.3%[44.1 µM]
O=C(c1ccc(Cl)cc1)N1CC2(CCCN2Cc2ccc(C(F)(F)F)cc2)Cc2ccccc21 (centres undefined)	10µM*
CC(C)CCN(C)Cc1ccccc1C(F)(F)F	-13.6%[44.1 µM]
CC(C)Oc1cc(N(C)CC2CC(=O)N(C(C)(C)C)C2)nc(N)n1 (centres undefined)	-2.5%
Cc1cccc(OCCc2noc(C3CCN(C(=O)c4cc(C)nn4C)C3)n2)c1 (centres undefined)	i
O=C1CCN(C(=O)CCc2c[nH]c3ccccc23)CCCCCCN1	-8.8%
O=C(CN1CC2CC(C1)[C@H]1CCCC(=O)N1C2)N1CCCCCC1 (some centres undefined)	-0.6%
COc1cccc(CN2CCc3c(cc(C(=O)N(C)C)n3C)C2)c1	-15.5%
SMILES	Pf Dd2 inh
CC(C)C(=O)N1CCC2(CC1)N(c1ccccc1)C(=O)CS2(=O)=O	-25.6%
COc1ccc(CNC(=O)N(C)C2CCc3nn(CC4CC4)c(=O)n3CC2)cc1 (centres undefined)	19.0%
O=C1Nc2ccccc2C12CCN(S(=O)(=O)c1ccccc1)C2 (centres undefined)	-16.5%
O=C(NCc1cccc(F)c1)C1CCN(C(=O)c2ncn3c2COC(c2ccc(F)cc2)C3)CC1 (centres undefined)	i
COc1ccc(CNC(=O)[C@@]23CCCC[C@H]2N(CCC(C)C)C(=O)CC3)cc1OC	i
CCOC(=O)c1cnc2c(ccc3ccccc32)c1Nc1ccc(OC)cc1OC	0.4%
O=C(c1nnc(CN2CCN(c3ccccn3)CC2)n1-c1ccccc1)N1CCC[C@@H]1c1cccc(F)c1	i
CN(C)c1cccc(C(=O)NC2CCN(c3cc(-c4ccc(Cl)cc4)[nH]n3)C2)c1 (centres undefined)	7.94µM*
COc1ccccc1Cc1nc2ccccc2[nH]c1=O	45.4%
COc1ccc(C2c3c(-c4ccc(F)cc4)n[nH]c3C(=O)N2c2ccccc2)cc1OC (centres undefined)	-4.1%
CC(C)(C)C(=O)N1CCC(F)(c2nc(-c3ccncc3)no2)CC1	-16.2%
O=C(NCC(c1cccnc1)N1CCN(Cc2ccccc2)CC1)C(=O)Nc1cccc(Cl)c1 (centres undefined)	3.98µM*
COc1cccc(-c2ccccc2NC(=O)C2CCN(Cc3cc(OC)ccc3O)CC2)c1	2.24µM*
O=C(CCC1N=C2c3ccccc3N=C(SCC(=O)Nc3ccccc3F)N2C1=O)NCc1cccs1 (centres undefined)	-26.5%
O=C1NCCCCCN(Cc2ccc(F)cc2F)[C@H]2CCC[C@@H]12	i
COCCN1C(=O)c2ccccc2C(C(=O)Nc2nc3ccccc3[nH]2)C12CCCCC2 (centres undefined)	1.78µM*
